Test in all cases: NCI-60 one-dose screen, 48 h (100 = growth as untreated, 0 = no growth, -100 = all killed)
Assay [1] deals with SR leukemia. The note with it: 10 µM unless noted.
Assay [2] has as its system RPMI-8226 leukemia. The note with it: 10 µM unless noted.
Assay [3] deals with OVCAR-8 ovarian. The note with it: 10 µM unless noted.
Assay [4] deals with OVCAR-5 ovarian. The note with it: 10 µM unless noted.
The subject of assay [5] is OVCAR-4 ovarian. The note with it: 10 µM unless noted.
Assay [6] deals with SK-OV-3 ovarian. The note with it: 10 µM unless noted.
Assay [7] relates to IGROV1 ovarian. The note with it: 10 µM unless noted.
Assay [8] concerns OVCAR-3 ovarian. The note with it: 10 µM unless noted.
Assay [9] deals with HS 578T breast. The note with it: 10 µM.
Assay [10] has as its system NCI/ADR-RES ovarian. The note with it: 10 µM unless noted.
Assay [11] concerns T-47D breast. The note with it: 10 µM unless noted.
The subject of assay [12] is BT-549 breast. The note with it: 10 µM unless noted.
In assay [13] the test system is MDA-MB-435 melanoma. The note with it: 10 µM unless noted.
The test system of assay [14] is SW-620 colon. The note with it: 10 µM unless noted.
In assay [15] the test system is MCF7 breast. The note with it: 10 µM unless noted.
Assay [16] concerns HCT-116 colon. The note with it: 10 µM unless noted.
The subject of assay [17] is HCC-2998 colon. The note with it: 10 µM.
For assay [18], the system named is KM12 colon. The note with it: 10 µM unless noted.

The panel holds about 83,000 compounds, 20% with a hit somewhere; the sample as a whole holds those more often.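 Activity criterion: percent growth below 10, measured after cells in 96-well plates were exposed to a single compound concentration for 48 hours.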 A number with no mark means an inactive call. The source made the active and inactive calls.

Regarding `COC(=O)[C@H](Cc1ccccc1)NC(=O)[C@@H](OC)[C@@H]1Cc2cc3cc(OC4CC(OC5CC(O)C(O)C(C)O5)C(O)C(C)O4)c(C)c(O)c3c(O)c2C(=O)[C@H]1OC1CC(OC2CC(OC3CC(C)(O)C(O)C(C)O3)C(O)C(C)O2)C(O)C(C)O1` (some centres undefined), the growth was 7.89% (active) in assay [1]; -16.5% (active) in assay [2]; 7.42% (active) in assay [3]; 8.6% (active) in assay [4]; 1.44% (active) in [5]; 17% in [6]. The growth was 25.5% in assay [7]; 5.7% (active) in assay [8]; -16.7% (active) in assay [9]; 51.6% in assay [10]; 2.51% (active) in assay [11]; -62.4% (active) in [12]. Besides, the growth in [13] was -69.4% (active); in assay [14], 6.79% (active); in [15] it was 3.21% (active); in [16] it was 1.85% (active); in [17], -45.2% (active); in [18], -5.45% (active).

As for `N#Cc1c(-c2ccc(C(F)(F)F)cc2)cc(NCC2CCS(=O)(=O)CC2)n2c1nc1ccccc12`, the growth was 79.9% in [1]; 80.9% in assay [2]; 93.3% in assay [3]; 103% in assay [4]; 85.4% in assay [5]; 83.3% in assay [6]. In addition, the growth in assay [7] is 85.6%; in assay [8], 97.9%; in assay [9] it was 81.3%; in assay [10], 103%; in assay [11], 64.3%; in assay [12], 64.9%. The growth in [13] is 92.8%; in [14], 93.3%; in [15] it was 85.6%; in [16], 74.9%; in [17], 91.9%; in [18] it was 98.4%.

As to `Cc1sc2c(c1C)c(=O)nc1c(-c3nc(-c4ccccc4)cs3)n[nH]n12`, the growth in [1] was 90.5%; in [2], 93.8%; in [3] it was 99.8%; in [4], 109%; in assay [5], 106%; in [6] it was 89.6%. The growth was 96.9% in [7]; 96.4% in assay [8]; 93.4% in [9]; 96.1% in assay [10]; 83.9% in assay [11]; 110% in [12]. The growth in assay [13] was 107%; in assay [14], 97.3%; in assay [15] it was 91.2%; in [16] it was 100%; in assay [17] it was 101%; in [18] it was 99.4%.

Turning to `CN1CCN(CC(=O)Nc2ccc(-c3nc4ccccc4s3)cc2)CC1`, the growth in assay [1] was 6.26% (active); in assay [2] it was 88.1%; in [3], 91.3%; in assay [4], 72.9%; in assay [5] it was 87.3%; in assay [6], 94.2%. For the same compound, the growth in assay [7] is 80.6%; in [8], 99.2%; in [9], 93.7%; in assay [10], 85.6%; in [11] it was 54.1%; in assay [12], 80.7%. Moreover, the growth was 25.4% in assay [13]; 102% in assay [14]; 36.8% in [15]; 70.9% in assay [16]; 77.3% in assay [17]; 85.6% in assay [18].

For `COc1ccc(-c2cnc(-c3ccc(Cl)cc3)[nH]2)cc1OC`, the growth in assay [1] is 42.7%; in [2] it was 33.1%; in [3], 98.9%; in assay [4], 98.2%; in assay [5], 89.9%; in [6], 94.6%. Further, the growth was 52.5% in assay [7]; 103% in assay [8]; 93.5% in assay [9]; 106% in [10]; 84.7% in assay [11]; 132% in assay [12]. Also, the growth in assay [13] is 128%; in assay [14], 95.9%; in [15], 93.9%; in assay [16] it was 98.6%; in assay [17] it was 112%; in assay [18], 97.3%.

With `O=C(Cc1ccccc1)Nc1nnc(NC2CCN(c3nnc(NC(=O)Cc4ccccc4)s3)CC2)s1`, the growth in [1] was 84.9%; in assay [2] it was 58.9%; in [3], 95.2%; in assay [4], 94.3%; in assay [5], 98.8%; in assay [6], 84%. Besides, the growth was 84.8% in [7]; 94.4% in assay [8]; 78.6% in assay [9]; 98.4% in assay [10]; 84% in assay [11]; 82% in assay [12]. Further, the growth in assay [13] is 102%; in [14] it was 99.8%; in assay [15] it was 87.4%; in assay [16], 89.2%; in assay [17], 101%; in assay [18], 59.2%.

On to `CCNC(=O)Nc1nc2ccc(Oc3ccnc(C(=O)NC)c3)cc2s1`, for which the growth in assay [1] was 30.4%; in [2] it was 85%; in [3], 91.6%; in assay [4] it was 92.9%; in [5] it was 83%; in assay [6], 88.1%. Besides, the growth in assay [7] is 90%; in assay [8] it was 83.1%; in assay [9] it was 87.3%; in assay [10], 73.3%; in assay [11], 62.6%; in assay [12], 90.6%. Moreover, the growth in [13] was 3.1% (active); in [14] it was 45.8%; in assay [15] it was 36.9%; in assay [16], 56%; in assay [17] it was 71.9%; in assay [18] it was 33.4%.

Consider `COc1ccc2c(CCCCC(c3ccccc3)c3ccccc3)c3[n+](cc2c1OC)CCc1cc2c(cc1-3)OCO2`, for which the growth in assay [1] is -35.8% (active); in [2] it was -33% (active); in assay [3], -54.8% (active); in [4], -13.4% (active); in assay [5], -80.2% (active); in assay [6], -9.34% (active). Further, the growth in [7] was -52.1% (active); in [8], -89.6% (active); in assay [9] it was -20.1% (active); in [10] it was 68.5%; in assay [11], -49.3% (active); in assay [12], -74.2% (active). In addition, the growth in assay [13] was -91.8% (active); in assay [14], -76.9% (active); in assay [15] it was -40.6% (active); in [16] it was -52.8% (active); in assay [17], -95.7% (active); in assay [18], -71.5% (active).

The values are drawn from PubChem BioAssay (NCI).
